Hits are enriched below; roughly 27% of the tested compounds scored in any of these assays.
sEH inhibitor – blocks human soluble epoxide hydrolase activity | P34913 | recombinant human sEH enzymatic activity assay | inhibition, % at 2 µM | actives 0.34% (n = 91,000) | AID 707; in the data active = inhibition above about 80%
Target sequence (P34913 whole entry, looked up): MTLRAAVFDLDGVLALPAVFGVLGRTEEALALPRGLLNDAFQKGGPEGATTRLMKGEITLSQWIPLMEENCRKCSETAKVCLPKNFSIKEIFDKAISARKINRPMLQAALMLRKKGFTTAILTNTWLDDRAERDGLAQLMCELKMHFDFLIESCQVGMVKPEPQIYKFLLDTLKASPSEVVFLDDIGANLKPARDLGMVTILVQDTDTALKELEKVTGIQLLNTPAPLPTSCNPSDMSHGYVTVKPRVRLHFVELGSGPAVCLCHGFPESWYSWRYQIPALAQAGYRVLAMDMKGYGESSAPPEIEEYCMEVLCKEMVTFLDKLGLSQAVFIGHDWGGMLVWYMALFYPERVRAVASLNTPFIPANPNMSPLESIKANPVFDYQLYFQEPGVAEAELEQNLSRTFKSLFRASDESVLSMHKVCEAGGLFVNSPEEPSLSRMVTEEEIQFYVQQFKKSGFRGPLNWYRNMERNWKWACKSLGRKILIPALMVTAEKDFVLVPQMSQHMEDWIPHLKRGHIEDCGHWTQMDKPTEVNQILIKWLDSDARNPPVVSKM
sEH act – increases human soluble epoxide hydrolase activity; P34913; purified human sEH enzymatic activity, activator screen; activation, % at 2 µM; actives 0.04% (n = 91,000); AID 717; in the data active = activation above about 37%
CYP2C9 inh – blocks human cytochrome P450 2C9; inhibition, % at 5 µM; actives 20% (n = 96,000); CYP2C9 Supersomes, luciferin-H conversion, luminescence; P11712;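 active = blocking of liver enzyme CYP2C9 beyond about 50% at 5 µM, limit read from the data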
CYP2C9 activ – increases human cytochrome P450 2C9 activity. P11712. recombinant CYP2C9, luciferin-H conversion, luminescence; active compounds read high; factor 1 = untreated enzyme, 0 = blocked. activation factor at 5 µM. actives 1.4% (n = 96,000). AID 1024;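 active = activation factor of 2 or more for CYP2C9 at a 5 µM dose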;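 note: 0 = sulfaphenazole-blocked wells and 1 = vehicle-only wells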
CYP2C19 act – cytochrome P450 2C19 (human) activation; activation factor at 5 µM; P33261; AID 1025; 96,000 tested, under 10 active; recombinant CYP2C19, luciferin-H EGE luminescence; active compounds read high; 0 = fully inhibited enzyme, 1 = untreated enzyme;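 active = activation factor of at least 2 at 5 µM in the primary screen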;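 note: 0 = wells with 2.5 mM tranylcypromine and 1 = vehicle-only wells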
CYP2C19 inh – human CYP2C19 inhibition. P33261. CYP2C19 Supersomes, luciferin-H EGE luminescence, 30 min. inhibition, % at 5 µM. actives 21% (n = 96,000). AID 778;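 active = CYP2C19 inhibition above a set limit at 5 µM in the primary screen, cut at about 50% in these data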;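 note: plate controls were negative control wells for no effect and 2.5 mM tranylcypromine positive control for full effect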
Active calls of the source: *.

Screening CC1CN(S(=O)(=O)c2cccc(C(=O)NCCCn3ccnc3)c2)CC(C)O1 (configuration not stated) returned sEH inhibitor -15, sEH act 13, CYP2C9 inh 63*, CYP2C9 activ 0.4, CYP2C19 act 0.9 and CYP2C19 inh 9.
For O=Cc1cccc(OC(=O)c2ccc(Cl)cc2Cl)c1 the results were sEH inhibitor 25, sEH act -24, CYP2C9 inh -11, CYP2C9 activ 1.1, CYP2C19 act 1 and CYP2C19 inh -4.
`Cc1ccc2[nH]c(=O)c(CN(Cc3ccco3)C(=O)c3cccs3)cc2c1` gave sEH inhibitor -4 and sEH act 5.
Screening COc1ccc(-c2nnc(SC(C)C(=O)NCc3ccc4c(c3)OCO4)n2Cc2ccco2)cc1 (configuration not stated) returned sEH inhibitor -12, sEH act 15, CYP2C9 inh 36, CYP2C9 activ 0.6, CYP2C19 act 0.6 and CYP2C19 inh 38.
Screening CCn1c(=S)ccc2ccc(OC)cc21 returned sEH inhibitor -2, sEH act 6, CYP2C9 inh 28, CYP2C9 activ 0.7, CYP2C19 act 0.4 and CYP2C19 inh 64*.
For O=C(O)C(Cc1cc2ccccc2[nH]1)N1C(=O)C2CC=C(Cl)CC2C1=O (configuration not stated) the results were sEH inhibitor 4 and sEH act -4.
Cn1cc(C(c2ccccn2)c2cn(C)c3ccccc23)c2ccccc21 was read as sEH inhibitor -3, sEH act 5, CYP2C9 inh 96*, CYP2C9 activ 0, CYP2C19 act 0.6 and CYP2C19 inh 44.
For Nc1c(C(=O)NC2CCCC2)sc2nc(-c3cccs3)ccc12 the results were CYP2C9 inh 44, CYP2C9 activ 0.6, CYP2C19 act 0.3 and CYP2C19 inh 72*.
For CC(C)CCOc1ccc(C(=O)CCNC(C)C(=O)O)cc1 (configuration not stated) the results were CYP2C9 inh 9, CYP2C9 activ 0.9, CYP2C19 act 0.9 and CYP2C19 inh 6.
For Cc1cccc(C)c1NC(=O)/C(=C/c1ccco1)c1ccccc1 the results were sEH inhibitor 1, sEH act -2, CYP2C9 inh 70*, CYP2C9 activ 0.3, CYP2C19 act 0.6 and CYP2C19 inh 43.
Screening CCCc1nc2c(nnn2Cc2ccccc2)c(=O)[nH]1 returned sEH inhibitor 14, sEH act -13, CYP2C9 inh 0, CYP2C9 activ 1, CYP2C19 act 0.2 and CYP2C19 inh 78*.
`CCCCCNc1nc(NCCCO)c(C#N)c2c1CN(C)CC2` gave sEH inhibitor -6, sEH act 6, CYP2C9 inh 54*, CYP2C9 activ 0.5, CYP2C19 act 0.8 and CYP2C19 inh 24.
For COC(=O)c1ccc(N2CCN(S(=O)(=O)c3ccccc3)CC2)c([N+](=O)[O-])c1 the results were CYP2C9 inh 31, CYP2C9 activ 0.7, CYP2C19 act 0.9 and CYP2C19 inh 13.
Screening O=C(C1CCC1)N1CCc2cc(S(=O)(=O)NC3CCCC3)ccc21 returned CYP2C9 inh 83*, CYP2C9 activ 0.2, CYP2C19 act 0.3 and CYP2C19 inh 72*.
Screening Cc1ccc(-c2noc(CCC(=O)Nc3cccc(C#N)c3)n2)cc1 returned sEH inhibitor 3, sEH act 0, CYP2C9 inh 45, CYP2C9 activ 0.6, CYP2C19 act 0.8 and CYP2C19 inh 24.
Cc1ccc(SCc2cc(=O)n3[nH]c(C)nc3n2)cc1 was read as sEH inhibitor 8, sEH act -3, CYP2C9 inh 56*, CYP2C9 activ 0.4, CYP2C19 act 1.2 and CYP2C19 inh -21.
For Cc1c(F)cccc1NS(=O)(=O)c1ccccc1C#N the results were sEH inhibitor 6, sEH act -2, CYP2C9 inh 29, CYP2C9 activ 0.7, CYP2C19 act 0.4 and CYP2C19 inh 59*.
Cc1ccc(NC(=O)CN2C(=O)S/C(=C\c3cccn3C)C2=O)cc1 was read as sEH inhibitor -7, sEH act 7, CYP2C9 inh 76*, CYP2C9 activ 0.2, CYP2C19 act 0.9 and CYP2C19 inh 14.
CN(C)S(=O)(=O)c1ccc(S(=O)(=O)NC2CCOC(C)(C)C2)cc1 (configuration not stated) was read as sEH inhibitor 8 and sEH act -5.
For COCC(=O)Nc1ccc(C(C)C)cc1 the results were sEH inhibitor -9, sEH act 7, CYP2C9 inh 7, CYP2C9 activ 0.9, CYP2C19 act 0.8 and CYP2C19 inh 16.
COc1ccc(NC(=O)c2cc3c(s2)CCC3)cc1S(=O)(=O)N1CCOCC1 was read as sEH inhibitor 14, sEH act -13, CYP2C9 inh 19, CYP2C9 activ 0.8, CYP2C19 act 1 and CYP2C19 inh 3.
COc1cccc(-c2nn(-c3ccccc3)cc2/C=C\C(=O)c2cccs2)c1 was read as sEH inhibitor -3, sEH act 5, CYP2C9 inh 58*, CYP2C9 activ 0.4, CYP2C19 act 0.7 and CYP2C19 inh 33.
Screening C=CCNC(=S)NNC(=O)CCC(O)CCCCC (configuration not stated) returned sEH inhibitor -4, sEH act 2, CYP2C9 inh 43, CYP2C9 activ 0.6, CYP2C19 act 0.8 and CYP2C19 inh 15.
`CCN(c1ccccc1)S(=O)(=O)c1ccc(F)cc1` gave sEH inhibitor 6, sEH act -4, CYP2C9 inh 25, CYP2C9 activ 0.8, CYP2C19 act 0.6 and CYP2C19 inh 42.
`Cc1nn(-c2ccc3nnc(Br)n3n2)c(C)c1Br` gave sEH inhibitor 0, sEH act -1, CYP2C9 inh 20, CYP2C9 activ 0.8, CYP2C19 act 0.9 and CYP2C19 inh 8.
COc1cccc(N2CCN(c3c(C#N)c(C(F)(F)F)nn3C)CC2)c1 was read as sEH inhibitor 7, sEH act -4, CYP2C9 inh 92*, CYP2C9 activ 0.1, CYP2C19 act 0.1 and CYP2C19 inh 94*.
NC(=O)NC(c1ccccc1)c1cccc2ccccc12 (configuration not stated) was read as sEH inhibitor -3, sEH act 3, CYP2C9 inh -1, CYP2C9 activ 1, CYP2C19 act 0.3 and CYP2C19 inh 72*.
Screening Cc1nn(C)c(C)c1NC(=O)CCSc1nc(-c2ccco2)cc(C(F)(F)F)n1 returned sEH inhibitor 12, sEH act -8, CYP2C9 inh 60*, CYP2C9 activ 0.4, CYP2C19 act 0.6 and CYP2C19 inh 38.
c1nc(N2CCC3(CC2)OCCO3)c2c3c(sc2n1)CCCC3 was read as CYP2C9 inh 63*, CYP2C9 activ 0.4, CYP2C19 act 0.1 and CYP2C19 inh 85*.

High-throughput results as filed in PubChem.
